ELG1 genotoxic: inducers of genotoxicity in HEK293T ELG1-luciferase cells. HEK293T ELG1-luciferase reporter, luminescence, 16 h. Potency, µM (series often up to 46 µM), without a hit: at the top dose activity change, positive = activation, most hits filed as activators. 330,000 compounds, 1.3% hits; note: % of control where 0% means no effect; nearly all actives have a fitted effect of over 60% in size
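Genotoxic stress is detected as increased luminescence from luciferase-tagged ELG1 in HEK293T cells, measured with ONE-Glo after a 16 hr treatment at 37 °C.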
NPC1 prom act: activates the NPC1 promoter | 320,000 compounds, 2.4% hits | Potency, µM (top dose mostly 9.22 µM), inactives show top-dose activation, most hits filed as activators | Huh7 NPC1 promoter luciferase reporter, 24 h; note: % of control where 0% means no effect; nearly all actives have a fitted effect of over 60% in size
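Luminescence read-out of NPC1 promoter-driven luciferase in stably transfected Huh7 cells; compounds delivered in DMSO and left 24 h at 37C, 5% CO2, qHTS titration format.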
ELG1 repair inh: inhibitors of ELG1-dependent DNA repair in HEK293T cells; Potency, µM (top dose mostly 46.1 µM), without a hit: at the highest dose activity change, negative = inhibition, usual class: inhibitors; 330,000 compounds, 2.3% hits; HEK293T ELG1-luciferase reporter, luminescence, 16 h; DNA damage induced by 5-fluorouridine; AID 504467; note: % is set by controls: 0 for no effect and ±100 for the full control effect; nearly all actives have a fitted effect of over 55% in size
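HEK293T cells expressing luciferase-tagged ELG1 (2,000/well) received 5-Fluorouridine plus compound or DMSO for 16 hr at 37 °C. Luciferase was read by ONE-Glo luminescence after 30 min at room temperature.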
Rab9 promoter act: activates the Rab9 promoter; Huh7 Rab9 promoter-luciferase reporter, luminescence, 24 h; Potency, µM (doses to about 9.22 µM), inactives show top-dose activation, negative = inhibition, hits mostly activators; 320,000 compounds, 2.8% hits; note: % of control where 0% means no effect; nearly all actives have a fitted effect of over 60% in size
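Measured in stably transfected Huh7 cells bearing a Rab9 promoter–luciferase construct: 24 h compound treatment at 37 °C, followed by luminescence detection.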
SMN2 splice enh: SMN2 splice variant enhancement. HEK293 SMN2-luciferase splicing reporter, luminescence, 30-36 h. Potency, µM (doses to about 46.1 µM), without a hit: top-dose activity change, positive = activation, actives largely listed as activators. 210,000 compounds, 2.8% hits. AID 1458; note: % of control where 0% means no effect; nearly all actives have a fitted effect of over 55% in size
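HEK293 cells carry an SMN2 […]–luciferase reporter in which exon 7 inclusion puts luciferase in frame. Cells were plated 10-12 h before compound addition, then incubated 30-36 h at 37C. ONE-Glo luminescence was read; sodium butyrate at 4.5 mM final served as control.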
FLuc counter: inhibits or activates purified firefly luciferase, miR-21 counter-screen. AID 588342. Potency, µM (series often up to 57.5 µM), inactives show at the top dose activity change, negative = inhibition, actives largely listed as inhibitors. 360,000 compounds, 6.9% hits. purified FLuc, Km substrates, luminescence inhibition. P08659;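 note: plate controls were vehicle for no effect and reference inhibitor for full effect; nearly all actives have a fitted effect of over 55% in size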
Target sequence (P08659 whole entry, looked up): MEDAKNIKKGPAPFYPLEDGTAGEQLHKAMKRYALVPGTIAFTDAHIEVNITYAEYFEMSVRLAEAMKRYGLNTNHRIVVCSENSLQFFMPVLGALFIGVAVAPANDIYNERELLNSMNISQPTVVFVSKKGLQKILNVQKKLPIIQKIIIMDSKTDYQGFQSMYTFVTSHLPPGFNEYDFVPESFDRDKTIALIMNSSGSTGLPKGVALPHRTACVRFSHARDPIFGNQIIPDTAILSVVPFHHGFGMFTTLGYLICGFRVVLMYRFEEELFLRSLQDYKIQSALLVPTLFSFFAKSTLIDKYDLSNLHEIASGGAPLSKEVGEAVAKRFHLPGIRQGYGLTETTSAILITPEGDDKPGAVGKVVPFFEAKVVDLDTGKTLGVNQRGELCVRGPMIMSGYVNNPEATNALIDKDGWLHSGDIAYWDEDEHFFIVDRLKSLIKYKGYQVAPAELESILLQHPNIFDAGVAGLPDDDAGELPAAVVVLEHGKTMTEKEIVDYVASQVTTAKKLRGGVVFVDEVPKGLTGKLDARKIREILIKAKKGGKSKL
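Purified P. pyralis luciferase, 10 nM final, with Km-level 10 uM D-luciferin and 10 uM ATP in 50 mM Tris acetate pH 7.5, 10 mM Mg acetate, 0.01% Tween-20, 0.05% BSA; 6-point qHTS titration about 60 µM downward; luminescence read.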
The depositor's hits bear a star; ? = inconclusive; . = no result shown; [ ] = remark or other dose. A selection: hits, their analogues and other compounds. The true share with any hit is near 9.2%. Calls come from the whole dose curve; as a rule, active = well fitted curve in the direction sought with a large enough effect; inconclusive = small, poorly fitted or top-dose-only effect, or another doubt; inactive = no such curve, though single readings can be large; an effect the other way counts as inactive or inconclusive. Potency is the fitted concentration of half-maximal effect.

SMILES	ELG1 genotoxic	NPC1 prom act	ELG1 repair inh	Rab9 promoter act	SMN2 splice enh	FLuc counter
COc1ccc(/C=N/NC(=O)c2cccc(NC(C)=O)c2)c(OC)c1	-0.1%	1.2%	4.4%	3.2%	-5.7%	-17.1%
CC(/C=N/NC(=O)c1cc(-c2ccc(C)s2)[nH]n1)=C\c1ccccc1	4.3%	-6.6%	?	1.2%	27.4%	?
Cc1ccc2nc(NC(=O)c3ccco3)sc2c1	0.206µM*	?	?	0.794µM*	1.12µM*	0.269µM*
O=C(CN1C(=O)c2ccccc2S1(=O)=O)c1cccc(Br)c1	-6.3%	?	8.2%	?	.	7.57µM*
O=C(NNC(=O)C12CC3CC(CC(C3)C1)C2)c1ccccc1[N+](=O)[O-]	-0.7%	2.2%	12.2%	0.5%	.	-1.9%
Cc1ccc(C(=O)Nc2cc3c(cc2Cl)OCCCO3)cc1	?	1.78µM*	?	2µM*	11.2µM*	7.57µM*
Cc1cc(C(=O)Nc2cccc(/C=C/C(=O)O)c2)c(C)o1	0.5%	1.7%	-4.4%	4.6%	8.5%	13.5µM*
Cc1ccsc1/C=N/Nc1ccc(F)cc1F	?	?	?	2.24µM*	.	12µM*
O=c1sc(Nc2ccccc2)nc2ccsc12	18.4µM*	7.0%	?	?	0.9%	12µM*
Cc1csc2c(=O)sc(NC(=O)c3ccco3)nc12	1.5%	4.2%	3.5%	-1.1%	.	?
C/C(CC(=O)Nc1ccc2c(c1)OCCO2)=N\NC(=O)c1ccccc1Cl	?	8.8%	?	22.3%	.	-16.8%
O=C(CSc1nc2ccc(Cl)cc2[nH]1)Nc1ccc2[nH]c(=O)[nH]c2c1	6.4%	0.3%	0.9%	-3.8%	.	?
O=C(/C=C/c1ccc(-c2ccccc2[N+](=O)[O-])o1)c1ccco1	2.3%	1.9%	2.1%	?	9.2%	19µM*
CC(=O)Nc1ccc(S(=O)(=O)N[C@@H](C)C(=O)NC2CCCc3ccccc32)cc1 (stereo partly drawn)	-2.3%	.	-2.8%	.	.	.
Cc1ccc(Cn2cccc(NC(=O)c3ccco3)c2=O)cc1	19.0%	27.8%	?	?	-6.1%	15.1µM*
Cc1ccc(SCC(=O)Nc2ccccc2N2CCOCC2)cc1	-5.9%	-2.5%	-9.6%	3.2%	.	0.0%
CSCCC(NC(=O)c1ccccc1Cl)C(=O)NC1CCN(Cc2ccccc2)CC1 (stereo not drawn)	-7.8%	1.6%	5.6%	-5.9%	.	3.7%
O=C1NN(c2ccccc2)C(=O)/C1=C\c1ccc(-c2cc([N+](=O)[O-])ccc2O)o1	1.3%	-3.1%	6.4%	-4.1%	.	15.1µM*
CC(C)(C)S(=O)(=O)c1cnc(N2CCCCC2)nc1N	0.6%	9.0%	18.3%	11.9%	.	-10.9%
COc1cccc(C2C(C(=O)Nc3ccccc3)=C(C)Nc3nnnn32)c1OC (stereo not drawn)	.	.	.	.	.	1.2%
Cc1cc(C)nc(/N=c2/ssnc2Cl)c1	-7.7%	0.7%	?	13.0%	-9.4%	-1.1%
O=S(=O)(c1ccc(-c2n[nH]c(=S)o2)cc1)N1CCCCC1	-0.6%	-3.2%	2.0%	-0.8%	.	-6.3%
C=C(C)C1CC=C(C)/C(=N/NC(=O)c2ccccc2[N+](=O)[O-])C1 (stereo not drawn)	-7.4%	-0.9%	?	-0.3%	-33.4%	?
CC(=O)c1cccc(NC(=O)CCCOc2ccc(C)cc2)c1	-1.7%	-0.2%	-0.3%	9.3%	-19.9%	-12.7%
CCOc1ccc(NC(=O)Nc2ccc(Cc3ccncc3)cc2)cc1	-0.8%	1.1%	-10.9%	0.5%	.	0.2%
SMILES	ELG1 genotoxic	NPC1 prom act	ELG1 repair inh	Rab9 promoter act	SMN2 splice enh	FLuc counter
Nc1ccc(C(=O)N/N=C/c2cn(Cc3ccccc3F)c3ccccc23)cc1	-5.5%	-0.4%	0.0%	-0.7%	.	23.9µM*
COc1cc(OC)cc(-c2nnc(SCC(=O)N(Cc3ccccc3)C(C)(C)C)o2)c1	-29.6%	-5.7%	23.1µM*	8.9%	-23.8%	2.0%
CCC(=O)Oc1ccc(-c2nc(-c3cccnc3)no2)cc1	?	3.98µM*	?	4.47µM*	?	3.38µM*
O=C(Nc1ccc(CN2CCOCC2)cc1)c1cc2ccccc2o1	11.9%	1.58µM*	?	0.631µM*	5.62µM*	3.79µM*
COc1cc(NC(=O)COc2c(C)cc(C)cc2[N+](=O)[O-])c(OC)cc1Cl	-0.6%	-0.7%	?	-2.2%	0.8%	6.2%
O=[N+]([O-])c1cc(-c2nc(-c3ccncc3)no2)ccc1Cl	-1.2%	6.6%	?	-2.3%	-12.3%	-15.9%
COCCNC(=O)c1ccc2c(c1)nc(C)n2-c1cccc(Cl)c1	4.2%	-4.4%	-1.4%	1.4%	.	-1.0%
CC(C)NC(=O)c1onc(CSc2cccc3ccccc23)c1C(=O)O	-4.1%	1.0%	-1.0%	-4.9%	-1.8%	26.9µM*
COc1ccc(-c2nc3sc(CCNC(=O)c4ccccc4C)c(C)n3n2)cc1	.	.	.	.	.	16.9µM*
O=[N+]([O-])c1ccc2nc(-c3ccccc3)oc2c1	?	2.82µM*	?	3.16µM*	11.2µM*	9.53µM*
Cc1cc(C)cc(-c2nc(-c3ccncc3)no2)c1	20.6µM*	?	?	?	-18.1%	10.7µM*
COc1cccc(OCc2cc(C(=O)N(C)Cc3nccn3C)no2)c1	?	2.82µM*	?	1.78µM*	.	19µM*
CC(C)(C)C(=O)Nc1ccc(-c2cn3ccsc3n2)cc1	?	0.282µM*	?	0.126µM*	?	0.536µM*
Cc1c(CC(=O)O)c(=O)oc2c(C)c(OCc3ccc(F)cc3Cl)ccc12	3.6%	-5.2%	?	-1.8%	.	?
CC(C)NC(=O)c1onc(CSc2ccccc2)c1C(=O)O	1.2%	6.0%	-5.7%	3.8%	15.1%	-16.4%
Cc1ccc(/C=N\NC(=O)c2csnn2)cc1	?	3.55µM*	?	2.51µM*	-2.9%	3.79µM*
O=C(CSc1nc(O)c(C/C=C/c2ccccc2)c(=O)[nH]1)Nc1cccc(F)c1	.	.	.	.	-7.9%	10.7µM*
COc1ccc(C(=O)Nc2cccc(C(=O)N/N=C/c3ccc(OC)cc3OC)c2)cc1	1.1%	?	?	3.98µM*	.	1.9µM*
Cc1cc(/C=C2/C(=O)N(C)C(=S)N2C)ccc1N1CCCC1	?	?	?	?	12.6µM*	4.78µM*
O=C(CSc1nc(=O)n(Cc2ccccn2)c2c1CCC2)Nc1cccc(Cl)c1	.	.	.	.	.	2.1%
CCOC(=O)c1c(C)[nH]c(C=Nc2ccc(OC)cc2)c1O	?	3.98µM*	?	2.24µM*	11.2µM*	21.3µM*
CCOc1ccc2nc(N3CCCC(C(=O)NCCCN4CCOCC4)C3)sc2c1 (stereo not drawn)	?	21.5%	?	29.6%	12.6µM*	13.5µM*
CCOC(=O)C(C)N1C(=O)S/C(=C/c2cc(C)n(-c3ccncc3)c2C)C1=O (stereo not drawn)	-4.9%	-0.1%	?	20.9%	-20.1%	?
CC(C)c1ccc(NC(=S)NN2CCOCC2)cc1	16.7%	?	?	?	22.4µM*	?
